Data on 5 compounds can be found in PubChem BioAssay (EPA / NIEHS).

Inconclusive results are not listed. Calls of active or inactive are those of the source. How the source made its calls, unless noted: active means hit-call score of the fitted dose curve at least 0.9, where 1 is the maximum; inactive means score below 0.9.

Assay [1] in a line: ATG_TAL_CIS: Attagene CIS-FACTORIAL HepG2 Assay for human TAL Basal Promoter (AID 2282966).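 Further: background control endpoint measuring basal TAL promoter reporter mRNA not a specific factor.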 The settings on record: HepG2 Attagene cis-factorial TAL promoter reporter; actives raise or lower the signal. The gist of the method:
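HepG2, transient MRTU transfection, 24 h compound exposure; RNA → oligo(dT) RT → PCR → 6-FAM primer extension → HpaI digest → CE fluorescence. Bidirectional curve fit vs DMSO. Background-control readout.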

Assay [2] can be described thus: ATG_TGFb_CIS: Attagene CIS-FACTORIAL HepG2 Assay for human Transforming Growth Factor (TGF) (AID 2282967). The settings on record: HepG2 Attagene CIS TGFb reporter, mRNA transcription; actives raise or lower the signal. The gist of the method: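 Endogenous TGFB1-linked transcription factor activity read as reporter mRNA via RT-PCR and capillary electrophoresis, 24 h after dosing transiently transfected HepG2 cells. Gain or loss of signal fitted relative to DMSO.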

Assay [3] is described as follows: ATG_VDRE_CIS: Attagene CIS-FACTORIAL HepG2 Assay for human Vitamin D Receptor Element (VDRE) (AID 2282968). The settings on record: HepG2 VDRE cis-reporter transcription, actives raise or lower the signal. The gist of the method: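 Readout is VDRE-driven reporter mRNA reflecting endogenous factor activity in human HepG2 cells, sampled 24 h post-dose. Quantification used labelled RT-PCR products separated by capillary electrophoresis; bidirectional analysis relative to DMSO.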

In assay [4] the target is Nuclear receptor subfamily 1 group I member 3 (Homo sapiens) (UniProt Q14994). As to the kind of experiment: ATG_CAR_TRANS: Attagene TRANS-FACTORIAL HepG2 Assay for human Constitutive Androstane Receptor (CAR) (AID 2282969; active means hit-call score of the fitted dose curve at least 0.9, where 1 is the maximum;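 further: activators raise reporter mRNA above DMSO so AC50 marks induction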). The settings on record: HepG2 Attagene TRANS-FACTORIAL CAR reporter. The gist of the method:
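Signal is reporter mRNA induction relative to DMSO, measured 24 h after dosing by RT-PCR with fluorescent primer extension and capillary electrophoresis. Human HepG2 liver cells carried transiently transfected chimeric NR-Gal4/GAL4-UAS reporter constructs.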

In assay [5] the target is X-box-binding protein 1 (Homo sapiens) (UniProt P17861). Put plainly: ATG_Xbp1_CIS: Attagene CIS-FACTORIAL HepG2 Assay for human X-box Binding Protein 1 (XBP1) (AID 2282972). The settings on record: HepG2 XBP1 cis-element reporter, Attagene multiplex; actives raise or lower the signal. The gist of the method:
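Reporter transcripts were quantified by RT-PCR with fluorescent primer extension and capillary electrophoresis after 24 h chemical exposure. Cells: transiently transfected HepG2 carrying cis-regulated reporter constructs; data fitted bidirectionally relative to DMSO.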

A short description of assay [6]: ATG_M_19_TRANS: Attagene TRANS-FACTORIAL HepG2 Assay for M19 Transcription Factor (Internal Marker) (AID 2282974; active means hit-call score of the fitted dose curve at least 0.9, where 1 is the maximum). The settings on record: HepG2 Attagene TRANS-FACTORIAL M19 internal marker reporter. The gist of the method:
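HepG2 transiently transfected with GAL4-UAS multiplex reporter constructs, exposed 24 h; reporter RNA quantified by RT-PCR, 6-FAM labeling, HpaI digestion and capillary electrophoresis; internal background marker fitted upward versus DMSO.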

In assay [7] the target is Bile acid receptor (Homo sapiens) (UniProt Q96RI1). As to the kind of experiment: ATG_FXR_TRANS: Attagene TRANS-FACTORIAL HepG2 Assay for Farnesoid X Receptor (FXR) (AID 2282979; active means hit-call score of the fitted dose curve at least 0.9, where 1 is the maximum;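 further: hits raise reporter mRNA above DMSO so AC50 marks FXR activation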). The settings on record: HepG2 Attagene TRANS FXR-GAL4 reporter transcription. The method in brief:
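Read-out: fluorescent reporter transcripts quantified by capillary electrophoresis after RT-PCR of total RNA. Source cells were HepG2 transiently carrying chimeric NR-GAL4 plus GAL4-UAS reporter units, dosed 24 h. Activity fitted upward relative to DMSO baseline.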

Assay [8] addresses Oxysterols receptor LXR-alpha (Homo sapiens) (UniProt Q13133). As to the kind of experiment: ATG_LXRa_TRANS: Attagene TRANS-FACTORIAL HepG2 Assay for human Liver X Receptor alpha (LXRa) (AID 2282980; active means hit-call score of the fitted dose curve at least 0.9, where 1 is the maximum). The settings on record: HepG2 Attagene TRANS reporter, LXRa transactivation. The gist of the method:
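Read-out: reporter transcript levels by RT-PCR plus capillary electrophoresis, fluorescence intensity. Transiently transfected HepG2, exogenous NR-GAL4 chimera, GAL4-UAS reporters; 24 h compound exposure. Activity = increase over DMSO negative control.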

Assay [9] deals with Oxysterols receptor LXR-beta (Homo sapiens) (UniProt P55055). Put plainly: ATG_LXRb_TRANS: Attagene TRANS-FACTORIAL HepG2 Assay for human Liver X Receptor beta (LXRb) (AID 2282981; active means hit-call score of the fitted dose curve at least 0.9, where 1 is the maximum). The settings on record: HepG2 Attagene TRANS GAL4-LXRb reporter, mRNA. The gist of the method:
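After 24 h chemical treatment of transfected HepG2 cells carrying exogenous NR-Gal4 chimeras, reporter mRNA was quantified by fluorescent RT-PCR and capillary electrophoresis; activity taken as increase over DMSO controls.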

Assay [10] concerns the target Hepatocyte nuclear factor 4-alpha (Homo sapiens) (UniProt P41235). Put plainly: ATG_HNF4a_TRANS: Attagene TRANS-FACTORIAL HepG2 Assay for human Hepatocyte Nuclear Factor 4 alpha (HNF4a) (AID 2282982; active means hit-call score of the fitted dose curve at least 0.9, where 1 is the maximum). The settings on record: HepG2 HNF4a transactivation reporter, mRNA readout. The gist of the method:
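Activity of an exogenous HNF4a–Gal4 fusion scored as induced GAL4-UAS reporter transcripts after 24 h chemical exposure of transfected human HepG2 cells. Read-out via RT-PCR with 6-FAM labelling and capillary electrophoresis; rise over DMSO baseline.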

For assay [11], the target named is Transcriptional activator Myb (Homo sapiens) (UniProt P10242). As to the kind of experiment: ATG_Myb_CIS: Attagene CIS-FACTORIAL HepG2 Assay for human Myeloblastosis (Myb) Proto-Oncogene Transcription Factor (AID 2282986). The settings on record: HepG2 Attagene CIS-FACTORIAL Myb reporter transcription; actives raise or lower the signal. The method in brief:
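Transiently transfected HepG2 cells carrying a multiplexed cis-promoter reporter set report endogenous Myb activity after 24 h compound exposure. Reporter mRNA is read by RT-PCR with capillary electrophoresis of fluorescent products, fitted bidirectionally against DMSO.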

The target of assay [12] is Nuclear respiratory factor 1 (Homo sapiens) (UniProt Q16656). As to the kind of experiment: ATG_NRF1_CIS: Attagene CIS-FACTORIAL HepG2 Assay for human Nuclear Respiratory Factor 1 (NRF1) Orphan Gene (AID 2282987). The settings on record: HepG2 NRF1 cis-element reporter, Attagene multiplex; actives raise or lower the signal. The method in brief: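 HepG2 cells transiently transfected with multiple cis-regulated reporter units, exposed 24 h. Reporter mRNAs measured by RT-PCR, fluorescent labelling, HpaI digestion and capillary electrophoresis; bidirectional fitting against DMSO.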
Sequence of Nuclear respiratory factor 1 (Homo sapiens) (Q16656 whole entry, looked up): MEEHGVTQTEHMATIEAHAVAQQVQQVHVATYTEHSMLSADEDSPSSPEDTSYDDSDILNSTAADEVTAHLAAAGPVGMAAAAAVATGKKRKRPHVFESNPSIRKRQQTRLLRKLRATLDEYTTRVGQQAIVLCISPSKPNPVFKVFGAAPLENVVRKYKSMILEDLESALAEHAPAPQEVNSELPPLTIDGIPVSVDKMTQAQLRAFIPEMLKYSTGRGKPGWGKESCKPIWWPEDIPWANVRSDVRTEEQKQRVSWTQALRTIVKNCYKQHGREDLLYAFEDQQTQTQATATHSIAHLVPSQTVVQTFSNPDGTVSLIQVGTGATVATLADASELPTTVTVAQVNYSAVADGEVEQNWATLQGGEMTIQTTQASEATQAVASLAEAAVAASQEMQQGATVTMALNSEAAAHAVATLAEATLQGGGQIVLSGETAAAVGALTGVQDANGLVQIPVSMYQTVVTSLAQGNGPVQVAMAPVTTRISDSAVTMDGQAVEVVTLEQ

Assay [13] can be described thus: ATG_NFI_CIS: Attagene CIS-FACTORIAL HepG2 Assay for human Nuclear Factor I (NFI) (AID 2282989). The settings on record: HepG2 cis-regulatory reporter, NFI response element transcription; actives raise or lower the signal. The gist of the method:
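Reporter transcripts were measured by RT-PCR with fluorescent primer extension and capillary electrophoresis 24 h post-treatment. HepG2 cells carried transiently transfected cis-regulated reporter constructs reporting endogenous factor activity; gain or loss fitted against DMSO baseline.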

For assay [14], the target named is Estrogen-related receptor gamma (Homo sapiens) (UniProt P62508). As to the kind of experiment: ATG_ERRg_TRANS: Attagene TRANS-FACTORIAL HepG2 Assay for human Estrogen-Related Receptor gamma (ERRg) (AID 2282977; active means hit-call score of the fitted dose curve at least 0.9, where 1 is the maximum;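 further: hits increase reporter signal over DMSO so potencies reflect activators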). The settings on record: HepG2 Attagene TRANS reporter, ERRg transactivation. The gist of the method: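 Exogenous NR-Gal4 chimera activity measured as reporter transcript induction after 24 h in transiently transfected HepG2 cells. RNA reverse-transcribed, PCR-amplified, 6-FAM-labelled and resolved by capillary electrophoresis; increase over DMSO baseline.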
Sequence of Estrogen-related receptor gamma (Homo sapiens) (P62508 whole entry, looked up, the tested form may be a part): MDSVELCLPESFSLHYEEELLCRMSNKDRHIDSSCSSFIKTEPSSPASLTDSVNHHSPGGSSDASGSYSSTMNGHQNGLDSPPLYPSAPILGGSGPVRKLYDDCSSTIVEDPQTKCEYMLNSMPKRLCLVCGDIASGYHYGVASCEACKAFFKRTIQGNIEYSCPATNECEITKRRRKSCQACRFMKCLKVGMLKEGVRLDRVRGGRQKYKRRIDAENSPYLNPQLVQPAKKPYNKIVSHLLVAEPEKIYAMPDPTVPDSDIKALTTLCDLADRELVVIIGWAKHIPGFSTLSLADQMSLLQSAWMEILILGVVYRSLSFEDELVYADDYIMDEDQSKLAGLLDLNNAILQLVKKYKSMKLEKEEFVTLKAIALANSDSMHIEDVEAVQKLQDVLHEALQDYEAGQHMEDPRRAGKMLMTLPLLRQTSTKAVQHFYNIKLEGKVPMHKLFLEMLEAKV

Assay [15] in a line: ATG_M_06_TRANS: Attagene TRANS-FACTORIAL HepG2 Assay for M06 Transcription Factor (Internal Marker) (AID 2282983; active means hit-call score of the fitted dose curve at least 0.9, where 1 is the maximum). The settings on record: HepG2 Attagene TRANS M06 internal marker reporter. The method in brief:
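Read-out: fluorescent reporter cDNA fragments resolved by capillary electrophoresis after RT-PCR and HpaI cut. Source cells were HepG2 carrying transfected multi-reporter GAL4 constructs, dosed 24 h. Increase over DMSO control analysed.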

Assay [16] in a line: ATG_M_32_TRANS: Attagene TRANS-FACTORIAL HepG2 Assay for M32 Transcription Factor (Internal Marker) (AID 2282984; active means hit-call score of the fitted dose curve at least 0.9, where 1 is the maximum;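 further: transcript level of a background control reporter unit measured by RT-PCR and capillary electrophoresis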). The settings on record: HepG2 Attagene TRANS M32 internal marker reporter. The gist of the method: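 Internal background reporter in transfected HepG2: after 24 h chemical exposure, RNA reverse-transcribed, reporter cDNA amplified, fluorescently labelled and HpaI-cut, then sized by capillary electrophoresis. Gain of signal fitted against DMSO control.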

Assay [17] has as its target Nuclear receptor subfamily 4 group A member 2 (Homo sapiens) (UniProt P43354). As to the kind of experiment: ATG_NURR1_TRANS: Attagene TRANS-FACTORIAL HepG2 Assay for human Nuclear Receptor Related Protein 1 (NURR1) (AID 2282985; active means hit-call score of the fitted dose curve at least 0.9, where 1 is the maximum). The settings on record: HepG2 Attagene TRANS reporter, mRNA readout. The method in brief:
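Reporter transcript induction, measured by RT-PCR with fluorescent labelling, HpaI digestion and capillary electrophoresis, after 24 hr dosing of human HepG2 cells transiently expressing an exogenous NR-Gal4 fusion with GAL4-UAS-driven reporters; DMSO as baseline.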

Assay [18] has as its target Steroid hormone receptor ERR1 (Homo sapiens) (UniProt P11474). As to the kind of experiment: ATG_ERRa_TRANS: Attagene TRANS-FACTORIAL HepG2 Assay for human Estrogen-Related Receptor alpha (ERRa) (AID 2282971; active means hit-call score of the fitted dose curve at least 0.9, where 1 is the maximum). The settings on record: HepG2 Attagene TRANS reporter, ERRa transactivation. The method in brief:
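Transfected HepG2, 24 h dosing, ERRa-Gal4 chimera driving GAL4-UAS reporter. Readout: reporter mRNA via RT-PCR plus capillary electrophoresis (fluorescence). Positive direction vs DMSO control.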

Sequence of Hepatocyte nuclear factor 4-alpha (Homo sapiens) (P41235 whole entry, looked up, the tested form may be a part): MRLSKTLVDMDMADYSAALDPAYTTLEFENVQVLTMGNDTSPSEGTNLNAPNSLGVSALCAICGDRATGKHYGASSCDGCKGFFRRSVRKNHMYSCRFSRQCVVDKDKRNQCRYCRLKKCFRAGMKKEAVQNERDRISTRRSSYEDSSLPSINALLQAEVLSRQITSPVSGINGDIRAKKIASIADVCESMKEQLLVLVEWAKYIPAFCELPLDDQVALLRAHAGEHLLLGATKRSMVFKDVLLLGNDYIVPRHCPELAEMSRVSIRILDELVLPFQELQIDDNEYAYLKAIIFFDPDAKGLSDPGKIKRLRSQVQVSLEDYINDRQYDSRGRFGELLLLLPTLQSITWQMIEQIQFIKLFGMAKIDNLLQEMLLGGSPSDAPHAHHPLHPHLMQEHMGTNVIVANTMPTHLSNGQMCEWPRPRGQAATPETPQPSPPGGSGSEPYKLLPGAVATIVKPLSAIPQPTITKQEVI
Sequence of Transcriptional activator Myb (Homo sapiens) (P10242 whole entry, looked up): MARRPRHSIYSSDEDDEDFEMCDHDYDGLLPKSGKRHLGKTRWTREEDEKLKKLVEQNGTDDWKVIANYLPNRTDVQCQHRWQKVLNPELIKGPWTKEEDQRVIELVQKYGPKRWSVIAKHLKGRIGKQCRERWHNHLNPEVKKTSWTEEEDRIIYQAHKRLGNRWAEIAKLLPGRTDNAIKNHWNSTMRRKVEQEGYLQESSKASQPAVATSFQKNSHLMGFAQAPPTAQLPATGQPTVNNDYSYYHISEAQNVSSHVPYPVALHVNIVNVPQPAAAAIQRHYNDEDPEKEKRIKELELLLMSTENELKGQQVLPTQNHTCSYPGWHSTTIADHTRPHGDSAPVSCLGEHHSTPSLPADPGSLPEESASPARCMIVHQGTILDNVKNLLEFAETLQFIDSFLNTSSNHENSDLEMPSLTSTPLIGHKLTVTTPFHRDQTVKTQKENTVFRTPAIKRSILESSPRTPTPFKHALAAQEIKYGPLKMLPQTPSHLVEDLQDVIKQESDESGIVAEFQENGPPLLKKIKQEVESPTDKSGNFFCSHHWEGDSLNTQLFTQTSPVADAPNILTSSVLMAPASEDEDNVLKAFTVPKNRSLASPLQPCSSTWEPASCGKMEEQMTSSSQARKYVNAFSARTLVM
Sequence of Oxysterols receptor LXR-beta (Homo sapiens) (P55055 whole entry, looked up, the tested form may be a part): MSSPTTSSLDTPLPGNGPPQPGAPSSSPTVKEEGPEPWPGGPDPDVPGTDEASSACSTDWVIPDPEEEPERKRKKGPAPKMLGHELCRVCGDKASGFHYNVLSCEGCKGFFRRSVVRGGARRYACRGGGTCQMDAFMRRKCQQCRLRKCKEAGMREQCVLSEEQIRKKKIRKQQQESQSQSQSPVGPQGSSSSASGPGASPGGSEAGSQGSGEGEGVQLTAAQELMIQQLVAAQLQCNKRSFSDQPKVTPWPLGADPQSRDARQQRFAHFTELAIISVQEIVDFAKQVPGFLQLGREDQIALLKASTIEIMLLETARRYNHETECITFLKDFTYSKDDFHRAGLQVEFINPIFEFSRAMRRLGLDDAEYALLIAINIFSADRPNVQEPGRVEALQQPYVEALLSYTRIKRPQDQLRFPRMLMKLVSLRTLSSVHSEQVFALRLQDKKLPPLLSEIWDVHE
Sequence of Nuclear receptor subfamily 1 group I member 3 (Homo sapiens) (Q14994 whole entry, looked up, the tested form may be a part): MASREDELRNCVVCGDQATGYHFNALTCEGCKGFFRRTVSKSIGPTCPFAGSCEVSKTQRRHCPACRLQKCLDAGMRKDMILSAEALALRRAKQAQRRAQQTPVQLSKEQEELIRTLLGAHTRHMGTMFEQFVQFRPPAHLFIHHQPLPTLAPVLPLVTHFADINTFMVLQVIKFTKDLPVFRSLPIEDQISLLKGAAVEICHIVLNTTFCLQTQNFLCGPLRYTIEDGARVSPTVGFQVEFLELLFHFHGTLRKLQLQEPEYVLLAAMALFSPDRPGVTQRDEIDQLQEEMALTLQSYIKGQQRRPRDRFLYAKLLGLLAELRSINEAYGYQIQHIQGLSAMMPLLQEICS
Sequence of Nuclear receptor subfamily 4 group A member 2 (Homo sapiens) (P43354 whole entry, looked up, the tested form may be a part): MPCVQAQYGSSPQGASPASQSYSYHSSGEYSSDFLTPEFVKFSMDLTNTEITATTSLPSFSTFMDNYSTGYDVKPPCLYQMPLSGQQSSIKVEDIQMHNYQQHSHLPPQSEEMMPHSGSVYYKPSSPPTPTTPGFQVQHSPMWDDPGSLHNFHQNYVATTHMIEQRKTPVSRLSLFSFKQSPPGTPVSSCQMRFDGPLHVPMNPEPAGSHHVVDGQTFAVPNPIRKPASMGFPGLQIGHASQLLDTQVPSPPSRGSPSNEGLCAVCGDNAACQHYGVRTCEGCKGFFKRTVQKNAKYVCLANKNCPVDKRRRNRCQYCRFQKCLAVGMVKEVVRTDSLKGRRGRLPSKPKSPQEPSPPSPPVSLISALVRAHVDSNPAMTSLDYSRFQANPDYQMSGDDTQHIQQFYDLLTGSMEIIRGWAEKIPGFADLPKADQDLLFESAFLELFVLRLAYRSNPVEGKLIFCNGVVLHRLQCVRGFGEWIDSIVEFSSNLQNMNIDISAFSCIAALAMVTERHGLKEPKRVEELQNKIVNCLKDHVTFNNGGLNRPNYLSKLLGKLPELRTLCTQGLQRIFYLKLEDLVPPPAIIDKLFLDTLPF
Sequence of Bile acid receptor (Homo sapiens) (Q96RI1 whole entry, looked up, the tested form may be a part): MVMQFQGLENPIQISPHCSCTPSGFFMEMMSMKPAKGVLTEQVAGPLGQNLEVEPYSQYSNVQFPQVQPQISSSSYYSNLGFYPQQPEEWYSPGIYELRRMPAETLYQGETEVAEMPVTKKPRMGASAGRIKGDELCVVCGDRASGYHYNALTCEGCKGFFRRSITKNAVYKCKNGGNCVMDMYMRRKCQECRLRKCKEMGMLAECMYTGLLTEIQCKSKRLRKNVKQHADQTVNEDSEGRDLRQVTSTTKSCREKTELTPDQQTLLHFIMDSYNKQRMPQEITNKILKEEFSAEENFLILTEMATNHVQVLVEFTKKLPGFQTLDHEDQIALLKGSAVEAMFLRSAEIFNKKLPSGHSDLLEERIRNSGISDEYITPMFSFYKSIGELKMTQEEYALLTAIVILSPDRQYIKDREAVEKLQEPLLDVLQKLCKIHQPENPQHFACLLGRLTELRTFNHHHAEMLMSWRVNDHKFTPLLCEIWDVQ
Sequence of X-box-binding protein 1 (Homo sapiens) (P17861 whole entry, looked up): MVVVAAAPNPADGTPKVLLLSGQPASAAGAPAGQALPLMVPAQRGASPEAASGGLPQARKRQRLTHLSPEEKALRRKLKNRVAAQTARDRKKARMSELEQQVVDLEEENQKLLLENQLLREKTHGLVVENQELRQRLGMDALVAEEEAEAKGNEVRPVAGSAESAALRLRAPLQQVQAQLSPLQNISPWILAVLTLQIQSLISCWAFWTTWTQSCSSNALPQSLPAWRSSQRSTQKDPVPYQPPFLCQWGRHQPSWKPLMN
Sequence of Oxysterols receptor LXR-alpha (Homo sapiens) (Q13133 whole entry, looked up, the tested form may be a part): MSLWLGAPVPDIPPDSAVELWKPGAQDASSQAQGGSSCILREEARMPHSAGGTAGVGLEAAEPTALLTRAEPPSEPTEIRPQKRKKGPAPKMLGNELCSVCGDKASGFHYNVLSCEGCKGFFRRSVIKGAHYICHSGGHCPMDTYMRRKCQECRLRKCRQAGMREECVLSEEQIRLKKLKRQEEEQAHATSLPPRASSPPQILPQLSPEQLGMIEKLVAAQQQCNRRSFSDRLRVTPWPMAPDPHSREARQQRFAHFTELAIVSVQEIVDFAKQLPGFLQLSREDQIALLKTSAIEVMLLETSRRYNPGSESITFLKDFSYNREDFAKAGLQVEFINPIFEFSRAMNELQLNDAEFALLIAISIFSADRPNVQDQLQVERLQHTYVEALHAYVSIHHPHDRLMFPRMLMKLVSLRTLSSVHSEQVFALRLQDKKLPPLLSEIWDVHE

Turning to `CC1(C)COCN1`, the compound was called inactive in [1], in assay [2], in [3], in assay [4], in assay [5] and in assay [6]. Besides, the compound was classed as inactive in assay [7], in assay [8], in [9], in assay [10], in [11] and in [12]. Besides, the outcome in [13] was inactive.
Consider `Cc1ccc(OC(=O)c2ccccc2O)cc1`, for which the compound was called inactive in assay [1], in [2], in [3], in [4], in [6] and in assay [14]. Further, the call in [15], in assay [16], in [17], in assay [11], in assay [12] and in assay [13] was inactive.
As to `CCCOC(=O)c1c(Cl)c(Cl)c(Cl)c(Cl)c1C(=O)OCCC`, the result in assay [1], in [2], in [3], in assay [4], in assay [6] and in [15] was inactive. Also, the compound was called inactive in [16], in assay [17] and in assay [11]. Moreover, the AC50 in [5] is 130 µM (active); in [12], 146 µM (active); in assay [13], 156 µM (active).
On to `CCCCCCCCC=CCCCCCCCC1=NCCN1CCO`, for which the call in assay [1], in [3], in assay [18], in assay [5], in assay [6] and in assay [14] was inactive. Moreover, the compound was called inactive in assay [7], in assay [9], in [10], in [15], in assay [11] and in assay [12]. For the same compound, the AC50 in assay [2] was 0.666 µM (active); in assay [13], 6.21 µM (active).
Regarding `Cc1cc(S(=O)(=O)O)ccc1N=Nc1c(O)ccc2ccccc12`, the compound was called inactive in [1], in [3], in assay [18], in assay [5], in assay [6] and in [14]. The result in assay [7], in assay [8], in assay [9], in assay [10], in assay [17] and in assay [11] was inactive. In addition, the call in [12] and in assay [13] was inactive. Moreover, the half-maximal activity concentration (AC50) in assay [2] was 4.96 µM (active).
